# Several values for one entry are separate records, joined by “and”; a condition that tells them apart may be missing. Identical values can stand only once. In all, about 330,000 compounds went through this assay and about 1,500 (0.45%) were called active. Inconclusive results (about 6%) are left out. Calls follow the shape of the full dose curve; tested in A549 cells. What follows is part of a selection rich in actives, with near analogues and random picks from the rest. Some structures have more than one record in an assay (separate samples or runs), and their calls can disagree.
# Assay: qHTS for Stage-Specific Inhibitors of Vaccinia Orthopoxvirus: Venus Reporter Primary qHTS; also: nearly all actives have a fitted effect of over 30% in size
# Conditions: Vaccinia virus Venus reporter expression, fluorescence; series mostly up to 36.5 µM; activity change, negative = inhibition: at the top concentration
# % is scaled to controls: 0 for no effect and ±100 for the full control effect; potency is read from the fitted curve at half-maximal effect.
Structure (SMILES),"activity change, negative = inhibition",Potency
COc1cc(C=C(OC(C)=O)c2ccc3c(c2)OCO3)cc(OC)c1OC,-4.33% (inactive),–
CC(=O)Nc1cccc(-c2cc(NC(C)=O)c3ncc(-c4ccccc4)n3c2)c1,-4.03% (inactive),–
COC(=O)c1ccc(NC(=O)CSc2nnc(C3CC3)n2C)cc1,-11.9% (inactive),–
C#CCOCCOCCOCCNc1nc(N2CCN(C(=O)Cn3cc(CCO)nn3)CC2)nc(N2CCN(C(=O)Cn3cc(CCCN=C(N)N)nn3)CC2)n1,-1.69% (inactive),–
C=CC[C@@H](CC(=O)N[C@H](CO)Cc1ccccc1)C(=O)N[C@H](C)COC(=O)[C@@H](CC=C)Cc1ccc(F)cc1,-16.5% (inactive),–
COc1ccc(OC)c(NC(=O)c2sc3nc(C)cc(C)c3c2N)c1,-20.7% (inactive),–
NC(c1ccccc1)c1csc(NC(=O)Nc2cccc(C(F)(F)F)c2)n1 (centres undefined),–,11.2 µM (active)
CCCCc1c(-c2ccc(Cl)cc2)ncn1CCc1ccccc1OC,-26.6% (inactive),–
CC(C)C[C@@H]1Cc2[nH][nH]c(=O)c2[C@H](CCc2ccccc2)O1,-11.9% (inactive),–
Cc1cnc(CNc2nc(-c3cccnc3)nc3ccccc23)cn1,0% (inactive),–
CN(C)c1cccc(NC(=O)c2ccc(-c3ccc(F)c(F)c3)c3ccoc23)c1,-9.75% (inactive),–
CCc1nc2c(OCc3ccc(C(=O)OC)cc3)cccn2c1N(C)C(=O)C(C)C,-10.2% (inactive),–
COc1ccc(C(C)(NC(C)=O)c2nc(-c3ccc(S(C)(=O)=O)cc3)cs2)cc1 (centres undefined),8.43% (inactive),–
CCOc1ccc(S(=O)(=O)Nc2ccc(OC)nc2)cc1,-12.8% (inactive),–
C[C@@]12CCC3C(CC[C@@H]4CC(O)CC[C@@]34C)C1CCC2O (some centres undefined),0% (inactive),–
CCC(CC)C(=O)N1CCc2cc(OC)c(OC)cc2C1COc1ccc(F)cc1 (centres undefined),-6.92% (inactive),–
CCCCNC(=O)C[C@@H]1C[C@@]2(C(=O)OC)CC(C)(C)CC=C2N(Cc2ccco2)C1=O,-17.4% (inactive),–
Cc1[nH]c(=O)c(C(=O)/C=C/c2ccccc2)c2c1CCCC2,–,6.31 µM (active)
O=C(NCc1ccc(F)cc1)c1cc(C2CCCCN2C(=O)C2CCCCC2)on1 (centres undefined),-14.1% (inactive),–
C=CCC[C@H](Cc1ccc(F)cc1)C(=O)OC[C@@H](NC(=O)[C@@H](CC=C)CC(=O)N[C@H](CO)Cc1ccccc1)C(C)(C)C,–,11.2 µM (active)
CCc1ccc(-c2nn(-c3ccccc3)cc2CSC(=N)N)cc1,–,11.2 µM (active)
NC(c1csc(NC(=O)Nc2cccc(C(F)(F)F)c2)n1)C1CCCCC1 (centres undefined),–,10 µM (active)
COc1ccc(NC(=O)CN(C)CC(=O)Nc2cccc(C(F)(F)F)c2)cc1,-12.9% (inactive),–
Cc1noc(C)c1COc1ccc2ccc(=O)oc2c1,-14.6% (inactive),–
CCCCCc1c(Cc2ccccc2)ncn1CCc1ccccc1OC,–,1.41 µM (active)

Structure (SMILES),"activity change, negative = inhibition",Potency
CCCCCCCCCCOC(=O)Cn1c(COc2cccc(OC)c2)[n+](C)c2ccccc21,–,11.2 µM (active)
CC(C)n1cnc2c(Nc3cccc(Cl)c3)nc(N(CCO)CCCO)nc21,–,11.2 µM (active)
O=S1(=O)CC(N2CCN(Cc3ccccc3F)CC2)CN1Cc1cn(Cc2ccccc2)nn1 (centres undefined),-1.01% (inactive),–
O=C(CCC(=O)N/N=C/c1ccc(Br)o1)N/N=C/c1ccc(Br)o1,-3.51% (inactive),–
CCOc1cc(N2CCOCC2)c(OCC)cc1NC(=O)c1cc(C)nc2ccccc12,-7.77% (inactive),–
COc1cccc(OCc2nnc3n2N=C(c2ccccc2)C(CC(=O)O)S3)c1 (centres undefined),-0.775% (inactive),–
Cc1cnc(NC(=O)CSc2nnc(-c3ccc(Cl)cc3Cl)n2N)s1,-22.3% (inactive),–
CCC(C(=O)NC(C)(C)C)n1c(-c2ccccc2)nc2ccccc21 (centres undefined),-3.62% (inactive),–
C#CCOCCOCCOCCNc1nc(N2CCN(C(=O)CCCCCCCCCCNC(=O)Cn3cc(CCCCCN)nn3)CC2)nc(N2CCN(C(=O)CCCCCCCCCCNC(=O)[C@H](CO)n3cc(CCCSC)nn3)CC2)n1,–,10 µM (active)
Nc1nc(SCc2ccc([N+](=O)[O-])cc2)c2ncn(C3OC(CO)C(O)C3O)c2n1 (centres undefined),-18.7% (inactive),–
CC1(C)OC(=O)C2=C(C[C@@H](C3CCCCC3)O[C@@H]2c2ccc(Cl)cc2)O1,-0.804% (inactive),–
COC(=O)[C@]12CCCCC=C1N(Cc1ccco1)C(=O)[C@H](CC(=O)NCCCCc1ccccc1)C2,-2.07% (inactive),–
c1cncc(CNCCc2c[nH]c3ccccc23)c1,-2.23% (inactive),–
O=C(NCc1ccccc1)C(c1ccc(F)cc1)N1CCN(C(=O)C2CCCO2)CC1 (centres undefined),-11.6% (inactive),–
COc1ccc(-c2csc(C(O)c3cccc(Cl)c3)n2)cn1 (centres undefined),-10.5% (inactive),–
Brc1ccc2ncnc(NCc3cccnc3)c2c1,-18.1% (inactive),–
COc1ccc(S(=O)(=O)NCCc2c[nH]c3ccccc23)cc1OC,1.43% (inactive),–
COc1cc(/C=C2\Oc3ccc(C#Cc4ccc(O)cc4)cc3C2=O)cc(OC)c1,–,8.91 µM (active)
c1ccc2c(c1)[I+]c1ccccc1-2,–,inactive and 10 µM (active)
CCC(c1nc2ccccc2[nH]1)n1c(=O)c(-c2cccs2)nc2ccccc21 (centres undefined),-17% (inactive),–
COc1ccc(C(C)(O)c2nc(-c3ccc(C)c(C)c3)cs2)cc1 (centres undefined),-24.7% (inactive),–
CCCCOc1ccc(C(=O)NO)cc1,-14.6% (inactive),–
CSc1nc(-c2ccccc2)nc(C(Cl)Cl)n1,–,10 µM (active)
O=C(Nc1ccccc1Cl)O/N=C(/c1ccccc1)c1ccccn1,-8.43% (inactive),–
